Experimental data taken from the supplement of paper PMC11732987, “Enantioselective OTUD7B fragment discovery through chemoproteomics screening and high-throughput optimisation” (Communications Chemistry, 2025).

Columns and labels:
Experiment in all cases: log2 ratio of Biotin-Ahx-Ub-VS probe labelling (fragment/DMSO); higher = less target engagement (more negative = stronger competition), active = hit call of the paper (q ≤ 0.05, log2 ratio ≤ -1)
Details in all cases: compound concentration: 200 uM; treatment time: 3 h
[1] = target: USP34 (UniProt Q70CQ2)
Outline: (§1)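 HEK293T lysate (495 µg per sample, in Tris/CHAPS/IGEPAL buffer with protease inhibitors) was exposed in triplicate for 3 h to fragment at 200 µM or to vehicle, then to Biotin-Ahx-Ub-VS at 0.5 µM final for 1 h. Labelled DUBs were enriched on NeutrAvidin, digested with LysC and trypsin, and analysed by diaPASEF LC-MS/MS. Spectronaut label-free quantities were normalised to the global median, and values are average log2 ratios of fragment over vehicle from an unpaired t-test. Only proteins with ≥2 unique peptides were used.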

[2] = target: T1, USP36 (UniProt Q9P275)
T1 sequence (whole entry): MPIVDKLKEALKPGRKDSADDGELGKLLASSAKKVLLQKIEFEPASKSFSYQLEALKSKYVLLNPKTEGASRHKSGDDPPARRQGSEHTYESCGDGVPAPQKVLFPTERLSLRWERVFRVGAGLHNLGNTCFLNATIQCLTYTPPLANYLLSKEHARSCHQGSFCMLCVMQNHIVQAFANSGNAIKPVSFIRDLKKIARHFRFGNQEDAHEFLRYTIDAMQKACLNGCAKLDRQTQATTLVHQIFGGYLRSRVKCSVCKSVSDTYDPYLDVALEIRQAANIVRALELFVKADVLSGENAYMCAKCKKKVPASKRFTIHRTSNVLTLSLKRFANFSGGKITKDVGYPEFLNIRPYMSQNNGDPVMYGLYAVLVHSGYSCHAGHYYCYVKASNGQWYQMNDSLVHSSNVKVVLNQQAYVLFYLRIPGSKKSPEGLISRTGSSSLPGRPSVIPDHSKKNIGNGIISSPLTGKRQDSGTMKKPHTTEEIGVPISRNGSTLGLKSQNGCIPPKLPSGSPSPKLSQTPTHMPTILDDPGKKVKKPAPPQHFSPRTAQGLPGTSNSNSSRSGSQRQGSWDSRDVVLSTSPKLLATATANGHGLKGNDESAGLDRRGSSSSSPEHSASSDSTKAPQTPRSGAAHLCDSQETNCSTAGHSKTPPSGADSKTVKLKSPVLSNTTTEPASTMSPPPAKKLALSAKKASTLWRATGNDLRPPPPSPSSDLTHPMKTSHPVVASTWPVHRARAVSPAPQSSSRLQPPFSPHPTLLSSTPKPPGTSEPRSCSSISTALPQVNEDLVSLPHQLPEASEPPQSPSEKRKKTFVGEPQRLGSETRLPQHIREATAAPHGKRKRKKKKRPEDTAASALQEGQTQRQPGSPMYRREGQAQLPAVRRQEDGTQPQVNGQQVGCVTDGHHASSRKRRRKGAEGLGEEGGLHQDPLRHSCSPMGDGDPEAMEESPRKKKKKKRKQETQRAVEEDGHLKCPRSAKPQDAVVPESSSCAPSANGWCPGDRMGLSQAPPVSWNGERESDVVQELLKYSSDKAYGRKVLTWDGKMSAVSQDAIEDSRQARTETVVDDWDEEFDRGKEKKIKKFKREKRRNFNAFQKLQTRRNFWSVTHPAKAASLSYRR
Outline: as §1

[3] = target: T2, USP38 (UniProt Q8NB14)
T2 sequence (whole entry): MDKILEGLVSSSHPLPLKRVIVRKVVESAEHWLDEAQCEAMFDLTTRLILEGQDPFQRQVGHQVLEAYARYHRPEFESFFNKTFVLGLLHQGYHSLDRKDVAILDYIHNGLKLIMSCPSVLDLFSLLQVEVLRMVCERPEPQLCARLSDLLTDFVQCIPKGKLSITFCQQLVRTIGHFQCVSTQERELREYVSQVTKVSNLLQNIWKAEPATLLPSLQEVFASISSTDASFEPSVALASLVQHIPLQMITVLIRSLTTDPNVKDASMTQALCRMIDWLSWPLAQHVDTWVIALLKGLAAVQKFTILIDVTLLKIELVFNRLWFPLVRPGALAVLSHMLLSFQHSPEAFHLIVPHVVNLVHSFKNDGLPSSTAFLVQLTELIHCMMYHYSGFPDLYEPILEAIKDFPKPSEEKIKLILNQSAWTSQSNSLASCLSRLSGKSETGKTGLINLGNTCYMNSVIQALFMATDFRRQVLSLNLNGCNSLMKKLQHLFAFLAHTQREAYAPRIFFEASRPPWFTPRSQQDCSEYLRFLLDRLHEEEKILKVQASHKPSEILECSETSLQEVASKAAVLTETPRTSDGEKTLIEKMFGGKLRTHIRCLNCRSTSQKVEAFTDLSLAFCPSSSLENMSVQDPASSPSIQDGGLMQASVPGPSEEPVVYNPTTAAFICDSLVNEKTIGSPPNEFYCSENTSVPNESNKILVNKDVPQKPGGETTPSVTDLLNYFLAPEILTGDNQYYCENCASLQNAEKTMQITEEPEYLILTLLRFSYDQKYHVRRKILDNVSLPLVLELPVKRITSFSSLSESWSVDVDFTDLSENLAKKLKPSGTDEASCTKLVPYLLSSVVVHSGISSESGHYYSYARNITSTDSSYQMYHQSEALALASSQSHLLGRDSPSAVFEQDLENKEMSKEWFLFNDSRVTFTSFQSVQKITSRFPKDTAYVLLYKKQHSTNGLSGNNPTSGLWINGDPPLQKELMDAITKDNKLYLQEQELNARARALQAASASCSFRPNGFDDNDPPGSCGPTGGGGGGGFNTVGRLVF
Outline: as §1

[4] = target: T3, USP39 (UniProt Q53GS9)
T3 sequence (whole entry): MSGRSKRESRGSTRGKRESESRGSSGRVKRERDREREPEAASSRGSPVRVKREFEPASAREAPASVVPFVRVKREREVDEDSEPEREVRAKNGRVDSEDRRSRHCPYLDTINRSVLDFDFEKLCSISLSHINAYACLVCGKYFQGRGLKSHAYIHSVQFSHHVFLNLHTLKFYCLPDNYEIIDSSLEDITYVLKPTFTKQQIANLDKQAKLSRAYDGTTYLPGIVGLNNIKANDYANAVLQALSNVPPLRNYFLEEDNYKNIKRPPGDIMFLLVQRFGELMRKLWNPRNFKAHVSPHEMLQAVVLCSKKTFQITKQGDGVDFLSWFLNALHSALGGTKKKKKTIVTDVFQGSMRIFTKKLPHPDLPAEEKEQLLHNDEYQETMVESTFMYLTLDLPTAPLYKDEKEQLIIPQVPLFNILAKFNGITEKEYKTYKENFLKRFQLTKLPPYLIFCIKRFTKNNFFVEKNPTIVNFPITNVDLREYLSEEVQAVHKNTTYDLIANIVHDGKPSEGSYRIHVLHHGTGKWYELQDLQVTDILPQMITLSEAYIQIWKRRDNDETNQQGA
Outline: as §1

[5] = target: T4, USP4 (UniProt Q13107)
T4 sequence (whole entry): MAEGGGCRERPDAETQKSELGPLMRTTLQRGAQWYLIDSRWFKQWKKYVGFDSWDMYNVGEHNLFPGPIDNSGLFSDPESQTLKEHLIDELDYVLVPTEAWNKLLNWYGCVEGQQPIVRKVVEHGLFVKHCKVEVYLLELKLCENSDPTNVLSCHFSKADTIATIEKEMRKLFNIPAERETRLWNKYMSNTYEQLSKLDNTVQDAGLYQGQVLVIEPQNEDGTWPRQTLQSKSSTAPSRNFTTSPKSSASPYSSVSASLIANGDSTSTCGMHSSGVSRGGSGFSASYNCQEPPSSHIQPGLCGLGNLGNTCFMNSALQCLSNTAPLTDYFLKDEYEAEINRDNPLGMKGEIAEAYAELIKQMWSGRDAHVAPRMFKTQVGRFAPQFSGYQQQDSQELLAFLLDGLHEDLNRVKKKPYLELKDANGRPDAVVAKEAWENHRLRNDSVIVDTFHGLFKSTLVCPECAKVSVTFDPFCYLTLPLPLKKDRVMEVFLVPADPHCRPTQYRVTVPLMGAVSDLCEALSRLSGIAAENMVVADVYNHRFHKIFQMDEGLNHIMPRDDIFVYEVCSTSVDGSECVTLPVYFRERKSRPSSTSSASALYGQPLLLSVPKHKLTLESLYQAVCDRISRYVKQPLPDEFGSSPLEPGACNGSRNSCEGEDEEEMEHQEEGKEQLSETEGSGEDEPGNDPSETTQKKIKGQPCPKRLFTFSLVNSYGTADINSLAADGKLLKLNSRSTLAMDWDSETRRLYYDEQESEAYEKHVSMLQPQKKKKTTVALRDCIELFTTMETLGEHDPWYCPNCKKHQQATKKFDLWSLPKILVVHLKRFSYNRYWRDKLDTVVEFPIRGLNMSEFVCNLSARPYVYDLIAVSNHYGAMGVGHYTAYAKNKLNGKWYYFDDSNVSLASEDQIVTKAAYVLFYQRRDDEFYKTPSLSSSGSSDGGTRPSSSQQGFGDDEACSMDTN
Outline: as §1

Measured: log2 ratio of Biotin-Ahx-Ub-VS probe labelling

Chain of USP34 (Q70CQ2 whole entry, the tested form may be a part): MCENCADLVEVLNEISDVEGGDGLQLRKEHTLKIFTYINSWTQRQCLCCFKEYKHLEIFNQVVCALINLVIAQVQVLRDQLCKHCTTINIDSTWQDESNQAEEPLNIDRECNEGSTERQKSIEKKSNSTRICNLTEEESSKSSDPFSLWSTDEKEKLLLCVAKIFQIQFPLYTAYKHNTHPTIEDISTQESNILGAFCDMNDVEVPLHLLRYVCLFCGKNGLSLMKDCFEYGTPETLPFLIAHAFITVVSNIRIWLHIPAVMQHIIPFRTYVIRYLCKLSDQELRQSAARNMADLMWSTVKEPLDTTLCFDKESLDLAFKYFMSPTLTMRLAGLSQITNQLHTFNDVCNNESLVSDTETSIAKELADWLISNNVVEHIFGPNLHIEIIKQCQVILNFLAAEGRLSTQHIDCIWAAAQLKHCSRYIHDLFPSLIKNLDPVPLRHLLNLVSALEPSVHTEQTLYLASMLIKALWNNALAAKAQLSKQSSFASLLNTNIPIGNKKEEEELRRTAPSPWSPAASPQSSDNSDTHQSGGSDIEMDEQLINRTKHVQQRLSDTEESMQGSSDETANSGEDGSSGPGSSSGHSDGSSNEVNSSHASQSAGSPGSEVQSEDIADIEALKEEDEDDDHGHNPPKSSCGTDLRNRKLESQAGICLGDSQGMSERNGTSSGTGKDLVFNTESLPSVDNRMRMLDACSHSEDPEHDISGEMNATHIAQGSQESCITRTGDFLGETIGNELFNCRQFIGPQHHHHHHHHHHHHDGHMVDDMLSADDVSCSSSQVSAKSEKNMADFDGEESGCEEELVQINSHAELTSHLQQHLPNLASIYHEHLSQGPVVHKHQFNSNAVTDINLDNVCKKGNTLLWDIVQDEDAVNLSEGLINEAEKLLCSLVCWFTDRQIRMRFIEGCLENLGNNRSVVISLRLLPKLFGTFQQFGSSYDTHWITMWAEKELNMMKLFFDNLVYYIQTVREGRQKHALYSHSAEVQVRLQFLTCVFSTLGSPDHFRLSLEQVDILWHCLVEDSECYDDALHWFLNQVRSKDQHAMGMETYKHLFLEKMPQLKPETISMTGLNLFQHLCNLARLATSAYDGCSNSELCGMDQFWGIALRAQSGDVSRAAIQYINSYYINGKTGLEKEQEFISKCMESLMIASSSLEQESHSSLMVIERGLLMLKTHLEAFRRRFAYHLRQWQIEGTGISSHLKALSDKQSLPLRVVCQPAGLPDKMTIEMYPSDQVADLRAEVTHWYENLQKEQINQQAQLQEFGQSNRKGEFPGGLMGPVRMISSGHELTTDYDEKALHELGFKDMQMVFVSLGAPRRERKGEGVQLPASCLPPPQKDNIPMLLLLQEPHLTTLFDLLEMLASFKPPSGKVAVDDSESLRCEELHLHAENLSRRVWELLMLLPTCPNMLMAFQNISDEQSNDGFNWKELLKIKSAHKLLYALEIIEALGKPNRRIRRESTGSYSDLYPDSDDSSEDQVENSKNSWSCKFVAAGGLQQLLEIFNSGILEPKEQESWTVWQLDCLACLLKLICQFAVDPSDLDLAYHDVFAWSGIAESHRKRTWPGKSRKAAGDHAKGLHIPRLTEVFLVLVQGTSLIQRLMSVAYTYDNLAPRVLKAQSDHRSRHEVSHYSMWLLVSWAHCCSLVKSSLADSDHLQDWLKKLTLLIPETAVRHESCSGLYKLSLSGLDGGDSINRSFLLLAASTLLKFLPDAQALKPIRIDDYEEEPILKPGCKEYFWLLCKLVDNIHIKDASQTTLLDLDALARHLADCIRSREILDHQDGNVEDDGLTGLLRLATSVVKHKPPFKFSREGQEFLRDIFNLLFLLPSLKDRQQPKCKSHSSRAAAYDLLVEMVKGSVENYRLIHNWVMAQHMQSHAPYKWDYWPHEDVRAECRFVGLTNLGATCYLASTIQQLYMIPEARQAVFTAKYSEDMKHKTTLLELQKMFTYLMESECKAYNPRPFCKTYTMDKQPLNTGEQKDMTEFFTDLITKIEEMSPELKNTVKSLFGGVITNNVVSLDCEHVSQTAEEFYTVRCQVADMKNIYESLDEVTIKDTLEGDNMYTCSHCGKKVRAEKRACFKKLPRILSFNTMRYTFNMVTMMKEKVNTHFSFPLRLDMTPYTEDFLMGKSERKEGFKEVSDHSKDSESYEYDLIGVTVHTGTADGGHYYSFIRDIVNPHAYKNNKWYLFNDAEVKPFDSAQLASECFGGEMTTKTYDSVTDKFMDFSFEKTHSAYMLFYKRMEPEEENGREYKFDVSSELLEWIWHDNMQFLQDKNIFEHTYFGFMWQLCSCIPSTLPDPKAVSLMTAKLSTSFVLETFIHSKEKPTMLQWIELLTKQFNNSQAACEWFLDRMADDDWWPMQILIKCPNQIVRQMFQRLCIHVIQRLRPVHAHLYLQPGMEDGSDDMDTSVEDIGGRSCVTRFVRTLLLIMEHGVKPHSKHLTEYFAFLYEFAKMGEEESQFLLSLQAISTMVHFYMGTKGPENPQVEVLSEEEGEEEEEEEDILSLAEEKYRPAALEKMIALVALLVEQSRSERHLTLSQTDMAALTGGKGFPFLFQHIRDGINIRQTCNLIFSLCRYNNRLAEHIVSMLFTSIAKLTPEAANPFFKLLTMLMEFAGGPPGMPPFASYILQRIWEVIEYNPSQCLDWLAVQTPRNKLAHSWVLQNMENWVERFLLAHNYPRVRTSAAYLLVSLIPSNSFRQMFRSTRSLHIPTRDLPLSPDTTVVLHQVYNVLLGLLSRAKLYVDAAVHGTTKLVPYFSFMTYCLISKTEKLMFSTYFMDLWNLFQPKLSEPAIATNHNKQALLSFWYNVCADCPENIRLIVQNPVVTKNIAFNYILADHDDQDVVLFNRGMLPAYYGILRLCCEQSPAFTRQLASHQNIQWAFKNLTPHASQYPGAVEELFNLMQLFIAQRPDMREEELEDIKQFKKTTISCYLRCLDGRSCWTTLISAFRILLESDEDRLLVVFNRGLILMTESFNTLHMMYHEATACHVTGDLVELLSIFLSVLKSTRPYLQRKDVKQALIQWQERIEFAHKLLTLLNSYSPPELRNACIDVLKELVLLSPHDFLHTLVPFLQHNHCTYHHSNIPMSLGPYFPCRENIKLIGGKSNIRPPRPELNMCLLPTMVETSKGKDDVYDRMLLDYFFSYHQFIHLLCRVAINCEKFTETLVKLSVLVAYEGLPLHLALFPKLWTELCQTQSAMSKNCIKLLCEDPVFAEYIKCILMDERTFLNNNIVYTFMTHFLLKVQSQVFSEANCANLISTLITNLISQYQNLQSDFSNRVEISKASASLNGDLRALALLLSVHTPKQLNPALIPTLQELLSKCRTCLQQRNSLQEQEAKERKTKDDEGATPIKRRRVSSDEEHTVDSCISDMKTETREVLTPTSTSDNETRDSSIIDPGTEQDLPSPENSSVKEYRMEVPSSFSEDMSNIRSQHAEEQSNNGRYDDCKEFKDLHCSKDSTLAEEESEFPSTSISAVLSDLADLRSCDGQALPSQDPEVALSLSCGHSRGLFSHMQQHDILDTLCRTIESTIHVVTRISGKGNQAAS

O=C(CCl)N1CCN2C(=O)CCC2C1 (stereo not given)
inactive: [1] -0.0311 | [2] 0.272 | [3] 0.0868 | [4] -0.106 | [5] -0.0639
